Substitutions are numbered along the chain they refer to. Over roughly 24,000 sequences, “enrichment r” has its median near 0.99; the highest 2% begin near 3.7. What follows is part of a selection rich in the highest values, with near analogues and random picks from the rest.
T1: UNK ZnF1-3 (human, UniProt Q9C0B0 31-174)
T1 sequence: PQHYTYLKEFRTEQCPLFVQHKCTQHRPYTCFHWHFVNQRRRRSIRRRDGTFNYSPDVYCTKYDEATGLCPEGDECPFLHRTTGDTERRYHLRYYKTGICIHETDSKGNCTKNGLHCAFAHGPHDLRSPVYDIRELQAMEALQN

B1: chr12:39756943:39756944:-_ENSG00000139116_ENST00000544797|hu_mus|hu_hu_hu_mus_False|48_78 (ssRNA)
RNA: GGGAGUUCUACAGUCCGACGAUCGGUUUGGCUGUUACCCCCAAGGGAAUCCUGCAAUAGUCUUGUUAGCUUAGAGUCUCUGUAAGGGACAUGUGUGGCUCUCUUGCUCUUGUCCCCCAAGGCGCUGAUUACAUUCCCAAGAGCCAACAGAGGAUUGAGCAUCA
B2: chr4:140309118:140309119:+_ENSG00000164134_ENST00000296543|hu_mus|FALSE|FALSE (ssRNA)
RNA: GGGAGUUCUACAGUCCGACGAUCGUAUCCAGGAGGCAUGAAAGCCAAAGCAUAAGGGAAAAGCUUAUGACAACUUGCUCUGUAGGCUUCGGCAGCUUCUUUACAGUCUCCUAGGCUACCAUCACACAAGGCUUCCAACACCUCCAACAGAGGAUUGAGCAUCA
B3: chr3:10015032:10015033:+_ENSMUSG00000027533_ENSMUST00000029046|mus_mus|mus_mus_mus_hu_True|1_58 (ssRNA)
RNA: GGGAGUUCUACAGUCCGACGAUCGUUUUUACCAUCACAAGUGAUGAUACAAUCUGGCUUGGCCAUUGCGCCCAUUUUCCUAAGAGCUAUUCCCACUCCUAGCUCCUUCAUGUAUUCAUCAAAGCCUUUGCUGUCCAUCAGGCGCAACAGAGGAUUGAGCAUCA
B4: 64658990_64660614_189_3pUTR_ENSMUSG00000024083_ENSMUST00000024889|mouse|control|control (ssRNA)
RNA: GGGAGUUCUACAGUCCGACGAUCAUCCAAUGAACUGGAACCUGAGGUGUUCUCCUUUGGAACAUCGUCUAGUUCCAACACUUCAUAGUCAUCACCAGCCCGACCCAAGCUUCUUUCAUGCCUGGUCAUACAUGGCUUAAAACUCAACAGAGGAUUGAGCAUCA
B5: 104713310_104714935_678_CDS_ENSG00000198431_ENST00000397736|human|control|control (ssRNA)
RNA: GGGAGUUCUACAGUCCGACGAUCAGCGACAUAGGAUGCUCCAACAACCAGGGUCUUACCCGGGCAGUAAGGCAAGGAGAAAAGAUCAUCACUGCUGAUGCAGUAUUCUUUGUCACCAGGGAUGCCCAAGUAACGUGGUCUUUCCAACAGAGGAUUGAGCAUCA
B6: chr11:4127340:4127341:+_ENSG00000167325_ENST00000300738|hu_mus|hu_hu_hu_mus_False|28_88 (ssRNA)
RNA: GGGAGUUCUACAGUCCGACGAUCGGCAUAGUCAGGGUGCUUCGUGGUCAAGGUUGCGGCUGUCUCAGCAGCCAGGGUGUCCAGUUCCACUGUGGUGACCCCACUAUACAAGCCUUGGAUUACUUUCAUGGUGAUCUGAGCAGGCAACAGAGGAUUGAGCAUCA
B7: chr3:142455422:142455423:-_ENSMUSG00000004591_ENSMUST00000043812|mus_mus|FALSE|FALSE (ssRNA)
RNA: GGGAGUUCUACAGUCCGACGAUCGGGAGAACAACAGAGUGACAGCCUAGGAGAAAAAAGGGAAAAACAAAACAAAAAUCUAAUAAAAUUCCAGCCCAGUGAAGAUCAUGAUUUGCAAACAGGCAUAUGGUAAGAGCGAUACAACAACAGAGGAUUGAGCAUCA
B8: chr16:94690093:94690094:+_ENSMUSG00000040785_ENSMUST00000117648|mus_hu|mus_mus_mus_hu_True|68_98 (ssRNA)
RNA: GGGAGUUCUACAGUCCGACGAUCGGGCUGGGAUGACAGCAGACAGCCCUCGAUUCCAGGGGGAAAAAAAAAUAGCCGAUACUAAUUAAAAAGUGUUAAUGAUUUUUGAAAAUCAGAUUACAUCUAUAAAAGAUGAAAAGCAAACAACAGAGGAUUGAGCAUCA
B9: 65373527_65373647_4270_3pUTR_ENSMUSG00000024589_ENSMUST00000163516|mouse|control|control (ssRNA)
RNA: GGGAGUUCUACAGUCCGACGAUCAGGGAGGCAGGAGCAAUCGCCACGAGUGAUAUUCGUGAAAAAAAAAAAAAAAAUGGAAACAAAACCAGAUGUGACCUCCAUAAAGUGCCUUCAGAAGGGACGCAGAUACAGCAAAGGAAGCAACAGAGGAUUGAGCAUCA
B10: chr14:49642940:49642941:-_ENSMUSG00000061244_ENSMUST00000162175|mus_mus|motif|central (ssRNA)
RNA: GGGAGUUCUACAGUCCGACGAUCUAAAGCAUAAUCAAUAUGCUCAAUACAUAAAAAUUCCACAAGAAUGGUAAAAAUUCGGAAGGCAUUCCUUGGUAAAUCAGAAGGAUCAGAAAGCCUAUGACAUCUUUCAAAGGCUUGUUUCAACAGAGGAUUGAGCAUCA
B11: 21140421_21141420_1149_CDS_ENSG00000141458_ENST00000269228|human|control|control (ssRNA)
RNA: GGGAGUUCUACAGUCCGACGAUCCUCCAUCCCAUGGACUGGAAAAUCUGAAAACACAGGAGUGAUGGUAAAAGGUGCCUGUCCAUUGUCCUUAUUGAACAUGUAUUCAAUCCAGUUGGUGGCAUUACAGGCGUCAGCGUCCUUCAACAGAGGAUUGAGCAUCA
B12: chr3:142455422:142455423:-_ENSMUSG00000004591_ENSMUST00000043812|mus_mus|motif|central (ssRNA)
RNA: B7 RNA with U80G, A81G
B13: 82880966_82885890_579_3pUTR_ENSMUSG00000000627_ENSMUST00000000641|mouse|control|control (ssRNA)
RNA: GGGAGUUCUACAGUCCGACGAUCGCUGGAAACUGGACACAUCAAUAACCCCGCACUUCGGAUCAAAAGCGAAGGUGCCACACGUGAGGAGGUGAGAGGCAUUGGCAAUGGCGAGAAUCUGGAUAAAAUUGUGACAUUCGUCCUCAACAGAGGAUUGAGCAUCA
B14: chr7:74146866:74146867:+_ENSG00000077809_ENST00000416070|hu_hu|motif|central (ssRNA)
RNA: GGGAGUUCUACAGUCCGACGAUCUUCCUUUGCAAGUAAUAUCCUCUCCAGGCGAGGAAUUCCGUAAGUAGAUGGCCUUCGGAAAGGAAUUCCUUCAGGAAGUCCUUCUACAUAAAGAUCUUCAACAUGAGACUGGAAAAGAGGCAACAGAGGAUUGAGCAUCA

Each binder was assayed against T1, UNK ZnF1-3 (assay: nsRBNS (natural sequence RNA bind-n-seq); RBNS binding buffer (assumed for nsRBNS): 25 mM Tris pH 7.5, 150 mM KCl, 3 mM MgCl2, 0.01% Triton X-100, 500 ug/ml BSA, 20 U/ml SUPERase-In, 4 C; UNK is unkempt and MSI1 is Musashi-1; names of the RNAs are library labels; protein concentration not given here; high values mean tight binding).
Work on B1 yielded a binding signal of 0.772 enrichment R.
In the case of B2, the binding signal is reported as 0.414 enrichment R.
With B3 the binding signal was 0.728 enrichment R.
In the case of B4, the binding signal is reported as 0.333 enrichment R.
With B5 the binding signal was 1.69 enrichment R.
B6 showed a binding signal of 0.876 enrichment R.
B7 showed a binding signal of 4.59 enrichment R.
B8 showed a binding signal of 3.34 enrichment R.
B9 showed a binding signal of 6.96 enrichment R.
Binder B10 has a binding signal of 0.426 enrichment R.
B11 gave a binding signal of 0.935 enrichment R.
In the case of B12, the binding signal is reported as 5.45 enrichment R.
Binder B13 has a binding signal of 2.22 enrichment R.
In the case of B14, the binding signal is reported as 0.729 enrichment R.
